# Laboratory results taken from PubChem BioAssay.
# Calls of active or inactive are those of the source. Unless noted, the rule behind the calls is not given here.
# Columns and labels:
# [1] = HepG2 liver cancer cell viability effects, profiling panel, resazurin fluorescence, 24 h, PK04 Diversity Set (AID 1172); settings: higher = more signal
# [2] = basal S. cerevisiae growth modulation, no modifier, primary screen, OD600, strain BY4716, 24 h, basal condition (AID 1173); settings: OD600, 24 h, higher = more signal, called active from +8 up or from −8 down
# [3] = MM1S myeloma cell viability, profiling panel, resazurin fluorescence, basal, 24 h, PK04 Diversity Set (AID 1174); settings: higher = more signal, called active from +8 up or from −8 down;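 note: MM1S multiple myeloma cell line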
# [4] = target: Dihydroorotate dehydrogenase (quinone), mitochondrial (Plasmodium falciparum (isolate 3D7)) (UniProt Q08210); assay: PfDHODH enzyme inhibitors, primary screen, biochemical, C-terminal His tag, absorbance 600 nm (AID 1175); settings: DCIP absorbance 600 nm, higher = more signal, called active from +8 up or from −8 down;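 note: recombinant parasite enzyme with a five histidine tag at its C terminus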
# [5] = P. aeruginosa biofilm formation inhibitors, primary screen, strain PAO1, LB-PBS medium, absorbance 600 nm (AID 1176); settings: P. aeruginosa PAO1 growth/biofilm, A600, 12 h; higher = more signal
# [6] = S. cerevisiae RM11-1a growth modifiers, primary screen, strain RM11-1a, OD600, basal, 24 h (AID 1177); settings: OD600, 24 h, higher = more signal, called active from +8 up or from −8 down;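 note: cultures grown under basal conditions with no added stressor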
# [7] = E. coli acrAB mutant growth effects, primary screen, E. coli filamentation inducers, strain DRC39, OD650, 24 h (AID 1178); settings: higher = more signal, called active from +8 up or from −8 down;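 note: growth measured as culture turbidity by optical density at 650 nm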
# [8] = E. coli acrAB mutant growth effects, primary screen, E. coli filamentation inducers, strain DRC39, OD650, 48 h (AID 1179);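 note: screen aims at cell division blockers that make cells filament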; settings: E. coli DRC39 delta-acrAB growth, higher = more signal, called active from +8 up or from −8 down
# [9] = RPMI8226 myeloma cell viability, profiling panel, resazurin fluorescence, basal, 24 h, PK04 Diversity Set (AID 1180); settings: higher = more signal;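 note: RPMI8826 multiple myeloma cell line at 5000 cells per well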
# [10] = target: E3 ubiquitin-protein ligase XIAP (Homo sapiens) (UniProt P98170); assay: XIAP binders, primary screen, biophysical, small-molecule microarray, fluorescence 635 nm (AID 1181); settings: small-molecule microarray binding, higher = more signal;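 note: score merges 667 nm emission and signal to noise over triplicate slides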
# [11] = test system: XIP peptide (Xip251-270) binding; assay: small-molecule binders of XIP peptide, primary screen, biochemical, small-molecule microarray, fluorescence 635/667 nm, 0.1 µg/mL protein (AID 1182); settings: fluorescent protein binding, 635 nm, higher = more signal, called active from +8 up or from −8 down
# XIP peptide (Xip251-270) = assay: small-molecule binders of XIP peptide, primary screen, biochemical, small-molecule microarray, fluorescence 635/667 nm, 0.5 µg/mL protein (AID 1183); settings: small-molecule microarray binding, fluorescence 635 nm; higher = more signal
# [12] = Plasmodium falciparum growth inhibition, primary screen, strain 3D7, DAPI fluorescence, 100 nL (AID 1184);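 note: parasites grown inside human red blood cells in medium with human serum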; settings: P. falciparum 3D7 growth, 3 d, higher = more signal
# [13] = target: Homeobox protein Hox-A13 (Mus musculus) (UniProt Q62424); assay: inhibitors of HoxA13-DNA binding, primary screen, biochemical, fluorescence polarization, labeled oligonucleotide (AID 1185); settings: 15 min, higher = more signal, called active from +8 up or from −8 down
# [14] = inhibitors of hydroxyurea-induced Chk1 phosphorylation, primary screen, imaging, HeLa, phospho-Chk1 antibody, percent positive cells (AID 1186); settings: hydroxyurea-induced phospho-Chk1 immunofluorescence imaging, higher = more signal
# [15] = inhibitors of hydroxyurea-induced Chk1 phosphorylation, primary screen, imaging, HeLa, phospho-Chk1 nuclear intensity (AID 1187); settings: hydroxyurea-induced phospho-Chk1 immunofluorescence imaging, higher = more signal
# Sequence of Dihydroorotate dehydrogenase (quinone), mitochondrial (Plasmodium falciparum (isolate 3D7)) (Q08210 whole entry, looked up): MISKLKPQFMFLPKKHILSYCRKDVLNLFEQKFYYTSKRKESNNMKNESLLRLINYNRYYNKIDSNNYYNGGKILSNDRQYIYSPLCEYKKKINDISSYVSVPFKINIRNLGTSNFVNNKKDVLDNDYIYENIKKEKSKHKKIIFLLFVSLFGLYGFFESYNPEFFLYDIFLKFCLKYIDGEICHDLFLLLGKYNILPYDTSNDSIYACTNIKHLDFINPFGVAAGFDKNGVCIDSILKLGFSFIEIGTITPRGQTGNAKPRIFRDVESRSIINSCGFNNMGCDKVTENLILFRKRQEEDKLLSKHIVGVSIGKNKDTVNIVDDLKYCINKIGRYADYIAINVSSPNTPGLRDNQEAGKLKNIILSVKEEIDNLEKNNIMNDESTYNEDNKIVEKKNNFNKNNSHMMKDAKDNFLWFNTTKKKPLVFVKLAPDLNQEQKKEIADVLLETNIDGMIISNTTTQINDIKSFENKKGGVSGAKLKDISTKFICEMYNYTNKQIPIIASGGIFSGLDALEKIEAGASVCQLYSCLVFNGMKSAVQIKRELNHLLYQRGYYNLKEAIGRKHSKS
# Sequence of Homeobox protein Hox-A13 (Mus musculus) (Q62424 whole entry, looked up): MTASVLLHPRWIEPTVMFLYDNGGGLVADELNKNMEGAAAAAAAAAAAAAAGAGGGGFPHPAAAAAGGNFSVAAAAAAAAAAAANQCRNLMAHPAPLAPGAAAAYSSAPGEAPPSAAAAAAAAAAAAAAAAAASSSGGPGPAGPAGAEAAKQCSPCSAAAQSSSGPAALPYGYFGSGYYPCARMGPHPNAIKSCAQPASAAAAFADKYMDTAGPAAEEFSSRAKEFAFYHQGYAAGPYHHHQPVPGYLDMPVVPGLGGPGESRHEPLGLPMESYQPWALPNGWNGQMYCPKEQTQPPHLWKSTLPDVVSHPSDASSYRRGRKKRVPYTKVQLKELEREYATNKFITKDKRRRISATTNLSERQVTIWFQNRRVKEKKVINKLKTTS
# Sequence of E3 ubiquitin-protein ligase XIAP (Homo sapiens) (P98170 whole entry, looked up): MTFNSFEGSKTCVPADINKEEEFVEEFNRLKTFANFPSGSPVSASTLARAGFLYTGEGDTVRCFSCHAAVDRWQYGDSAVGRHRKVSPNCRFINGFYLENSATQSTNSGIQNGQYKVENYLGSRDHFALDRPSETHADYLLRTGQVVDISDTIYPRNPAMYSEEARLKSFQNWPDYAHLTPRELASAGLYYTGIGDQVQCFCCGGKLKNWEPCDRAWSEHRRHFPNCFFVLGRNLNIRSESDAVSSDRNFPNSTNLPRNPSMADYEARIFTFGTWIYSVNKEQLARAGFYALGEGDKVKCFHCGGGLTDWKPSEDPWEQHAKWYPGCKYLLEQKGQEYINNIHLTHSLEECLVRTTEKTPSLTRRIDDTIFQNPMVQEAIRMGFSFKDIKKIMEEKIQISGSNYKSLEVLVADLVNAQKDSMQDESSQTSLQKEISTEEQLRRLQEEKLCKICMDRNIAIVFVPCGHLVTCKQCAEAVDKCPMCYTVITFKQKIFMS
Compound,z-score [1],z-score [2],z-score [3],composite z-score [4],z-score [5],z-score [6],z-score [7],z-score [8],z-score [9],composite z-score [10],composite z-score [11],composite z-score (XIP peptide (Xip251-270)),z-score [12],z-score [13],z-score [14],z-score [15]
CC(C)(C)OC(=O)CC[C@]1(C(N)=O)N=C(c2ccc(OCCCO)cc2)O[C@H]1c1ccccc1N=[N+]=[N-],0.551,0.0323 (inactive),-0.446 (inactive),0.982 (inactive),-0.0279 (inactive),0.979 (inactive),0.0489 (inactive),1.12 (inactive),0.596,0.333,0.466 (inactive),0.351,0.129,-6.52 (inactive),-0.373 (inactive),-0.285 (inactive)
CCCCCCc1nc(Cc2cc(OC)c(OC)c(OC)c2)c(C)c2c1[Si](C(C)C)(C(C)C)OC2,-0.422,-0.944 (inactive),0.328 (inactive),-3.29 (inactive),0.055 (inactive),-0.599 (inactive),1.4 (inactive),0.707 (inactive),0.556,0.146,-0.814 (inactive),0.0092,-2.76,-1.45 (inactive),-0.817 (inactive),-0.386 (inactive)
CCOC(=O)C[C@H]1[C@H](OC(=O)Cc2ccc3c(c2)OCO3)[C@@H](NC(=O)CC(C)C)c2cc(OCCCO)ccc2N1C(=O)c1ccc2ccccc2n1,0.0081,-1.8 (inactive),-0.0432 (inactive),-1.94 (inactive),-1.53 (inactive),-0.0738 (inactive),0.57 (inactive),-0.0185 (inactive),-0.255,0.514,0.216 (inactive),0.784,-2.04,-4.65 (inactive),-0.0615 (inactive),0.252 (inactive)
C=C(/C=C\CNS(=O)(=O)c1ccc(C)cc1)[C@H](O)[C@H]1CCCN1S(=O)(=O)c1ccccc1[N+](=O)[O-],-0.527,0.487 (inactive),-0.943 (inactive),1.57 (inactive),1.21 (inactive),2.53 (inactive),1.12 (inactive),-0.23 (inactive),-0.851,-0.0448,-0.167 (inactive),-0.167,-1.8,-5.5 (inactive),-0.225 (inactive),0.161 (inactive)
COc1ccc(C(=O)Nc2ccc(CN3C(=O)[C@@]4(O[C@@H](CC(=O)N(CCO)Cc5ccccc5)[C@H]([Si](C)(C)c5ccc(OC)cc5)[C@H]4C)c4ccccc43)cc2)cc1,1.4,0.164 (inactive),-0.952 (inactive),-1.53 (inactive),0.814 (inactive),0.961 (inactive),0.7 (inactive),0.439 (inactive),-1.29,0.101,1.96 (inactive),0.622,-0.992,-1.31 (inactive),-0.543 (inactive),-0.262 (inactive)
[N-]=[N+]=Nc1ccccc1C[C@@]1(C(=O)NCc2ccccc2)N=C(c2ccc(OCCCO)cc2)O[C@@H]1c1ccccc1,0.508,-0.0233 (inactive),-1.71 (inactive),0.889 (inactive),2.51 (inactive),1.17 (inactive),0.712 (inactive),-0.489 (inactive),-0.564,0.204,-0.116 (inactive),0.746,-2.51,-2.4 (inactive),-0.603 (inactive),-0.942 (inactive)
C=CCOC(=O)[C@H]1[C@@H]2C(=O)O[C@@H](c3ccccc3)[C@@H](c3ccccc3)N2[C@@H](c2ccc(OCCOC(=O)[C@H]3C[C@H]4C(=O)NCC(=O)N4[C@H]3c3ccc(O)cc3)cc2)[C@]12C(=O)Nc1ccccc12,-0.0886,1.1 (inactive),1.02 (inactive),0.814 (inactive),0.916 (inactive),2.99 (inactive),0.504 (inactive),-0.0754 (inactive),1.72,-0.202,0.758 (inactive),0.81,-1.56,-0.844 (inactive),-0.374 (inactive),0.182 (inactive)
Cc1ccc(S[C@]2(C(=O)NC3CC3)CC(=O)N(C3Cc4ccccc4C3)[C@@H]2c2ccc(CO)cc2I)cc1,-0.386,-4.29 (inactive),-2.54 (inactive),0.282 (inactive),0.0493 (inactive),0.283 (inactive),0.112 (inactive),-0.266 (inactive),-1.24,-0.174,0.406 (inactive),0.559,-0.396,-2.46 (inactive),0.586 (inactive),0.97 (inactive)
C=C(C(=O)CC[C@@H](OC(=O)c1cccnc1)c1cccc(OCCO)c1)C(C)C,0.38,-0.58 (inactive),-0.667 (inactive),-1.33 (inactive),0.33 (inactive),-1.3 (inactive),0.863 (inactive),0.816 (inactive),-1.34,0.127,-0.0726 (inactive),0.61,-2.56,-3.51 (inactive),-0.361 (inactive),0.519 (inactive)
COc1ccc([Si](C)(C)[C@@H]2[C@@H](CC(=O)N(CCO)Cc3ccccc3)O[C@]3(C(=O)N(Cc4cccc(I)c4)c4ccccc43)[C@H]2C)cc1,-2.2,-0.142 (inactive),-3.25 (inactive),0.704 (inactive),1.51 (inactive),2.64 (inactive),-0.335 (inactive),-0.795 (inactive),-2.96,0.236,0.479 (inactive),0.252,-2.86,-1.79 (inactive),0.55 (inactive),0.828 (inactive)
